This passage reports growth results from PubChem BioAssay (NCI).

This is part of a sample that, as a whole, favours compounds with a hit. Of some 83,000 tested, about 20% had one in any assay.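 For each line, cells grew in 96-well plates with the test compound present at a single concentration for 48 hours.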 Unmarked numbers belong to inactive results. Calls of active or inactive are those of the source. How the source made its calls: active means growth percent below 10; inactive means the rest.

Test systems include HCT-15 colon; HT29 colon; SNB-75 CNS; SNB-19 CNS; U251 CNS; PC-3 prostate; SK-MEL-5 melanoma; UACC-62 melanoma; LOX IMVI melanoma; SK-MEL-28 melanoma; SK-MEL-2 melanoma; EKVX NSCLC; SN12C renal; UO-31 renal; TK-10 renal; ACHN renal; CAKI-1 renal; A498 renal; CCRF-CEM leukemia.
Common to all, as to assay: NCI-60 one-dose screen, 48 h (100 = growth as untreated, 0 = no growth, -100 = all killed)
Common to all, as to settings: 10 µM unless noted

Consider `Cn1ncc2ccc(-c3nc(-c4ccccc4)[nH]c3-c3n[nH]c(=O)n3C3CC3)cc21`, for which the growth in the assay with HCT-15 colon was 100%; with HT29 colon it was 87.1%; in the assay with SNB-75 CNS it was 81.2%; with SNB-19 CNS, 95.9%; with U251 CNS, 100%; in the assay on PC-3 prostate it was 77.9%. The growth was 98.8% with SK-MEL-5 melanoma; 100% with UACC-62 melanoma; 97.2% with LOX IMVI melanoma; 102% in the assay on SK-MEL-28 melanoma; 101% in the assay with SK-MEL-2 melanoma; 96% with EKVX NSCLC. Moreover, the growth with SN12C renal was 101%; with UO-31 renal it was 93.1%; in the assay on TK-10 renal it was 103%; in the assay on ACHN renal, 97%; in the assay on CAKI-1 renal it was 94.8%; with A498 renal it was 48.7%. For the same molecule, the growth with CCRF-CEM leukemia was 96.4%.

As for `Brc1ccc(-c2cnc3nonc3n2)cc1`, the growth with HCT-15 colon is 54.8%; in the assay with HT29 colon it was 70.2%; in the assay with SNB-75 CNS, 96%; with SNB-19 CNS, 88.2%; with U251 CNS it was 92.5%; in the assay with PC-3 prostate, 57.1%. Further, the growth with SK-MEL-5 melanoma was 48.5%; in the assay on UACC-62 melanoma, 51.7%; in the assay on LOX IMVI melanoma it was 38%; in the assay on SK-MEL-28 melanoma, 104%; with SK-MEL-2 melanoma, 88.9%; in the assay with EKVX NSCLC, 72.1%. Also, the growth with SN12C renal is 96.1%; in the assay on UO-31 renal it was 63.6%; in the assay on TK-10 renal, 96.3%; in the assay on ACHN renal, 76.9%; in the assay on CAKI-1 renal, 59.7%; with A498 renal, 96.7%. The growth with CCRF-CEM leukemia is 30%.

Regarding `COc1cc(OC)cc(C2C(C#N)=C(N)Oc3c2ccc2ccc(O)cc32)c1` (configuration not stated), the growth in the assay with HCT-15 colon is 4.56% (active); with HT29 colon it was 7.81% (active); with SNB-75 CNS, 72%; in the assay with SNB-19 CNS it was 26.9%; in the assay on U251 CNS it was 12.8%; with PC-3 prostate, 17.6%. Moreover, the growth in the assay with SK-MEL-5 melanoma is -45.6% (active); in the assay with UACC-62 melanoma, 28.9%; in the assay with LOX IMVI melanoma it was 0.698% (active); with SK-MEL-28 melanoma it was 48.6%; in the assay on SK-MEL-2 melanoma, 21.3%; with EKVX NSCLC, 32.9%. In addition, the growth in the assay with SN12C renal is 9.97% (active); in the assay with UO-31 renal, 18.7%; with TK-10 renal, 48.3%; in the assay on ACHN renal it was 15.8%; in the assay with CAKI-1 renal it was 21.1%; in the assay on A498 renal it was 32.1%. Further, in the assay with CCRF-CEM leukemia, the growth is 7.39% (active).

In the case of `CCOC(=O)C(=Cc1cccc(C#N)c1)C(=O)OCC`, the growth in the assay with HCT-15 colon is 39%; in the assay with HT29 colon it was 20%; in the assay on SNB-75 CNS, 60.2%; in the assay on SNB-19 CNS it was 85.1%; in the assay on U251 CNS, 76.1%; in the assay on PC-3 prostate, 62.8%. For the same molecule, the growth is 85.8% with SK-MEL-5 melanoma; 53.4% in the assay on UACC-62 melanoma; -44.1% (active) in the assay with LOX IMVI melanoma; 50.3% in the assay with SK-MEL-28 melanoma; 59.9% in the assay on SK-MEL-2 melanoma; 82.3% with EKVX NSCLC. Further, the growth in the assay with SN12C renal was 79.8%; with UO-31 renal, 54.3%; in the assay with TK-10 renal, 35.9%; in the assay with ACHN renal it was 23.7%; with CAKI-1 renal, 79.9%; in the assay on A498 renal, 122%. For the same molecule, in the assay with CCRF-CEM leukemia, the growth is 28.5%.

With `COc1cc2c(cc1O)[C@@]1(C)[C@H](c3ccccc3Br)OC(=O)N1CC2`, the growth is 94.9% with HCT-15 colon; 96.7% with HT29 colon; 102% in the assay with SNB-75 CNS; 95.2% in the assay with SNB-19 CNS; 89.3% in the assay with U251 CNS; 71.3% in the assay with PC-3 prostate. Further, the growth was 68% in the assay on SK-MEL-5 melanoma; 72.1% in the assay with UACC-62 melanoma; 90.6% in the assay on LOX IMVI melanoma; 99.1% in the assay with SK-MEL-28 melanoma; 89.8% in the assay on SK-MEL-2 melanoma; 82% in the assay with EKVX NSCLC. For the same molecule, the growth in the assay with SN12C renal is 87.6%; with UO-31 renal it was 85.3%; in the assay with TK-10 renal, 91.9%; with ACHN renal it was 83.2%; in the assay on CAKI-1 renal, 92.5%; with A498 renal, 89.6%. In addition, in the assay on CCRF-CEM leukemia, the growth is 83%.

As to `O[C@@H](c1cc(C(F)(F)F)nc2c(C(F)(F)F)cccc12)[C@H]1CCCCN1`, the growth was 77.5% in the assay with HCT-15 colon; 53.8% in the assay on HT29 colon; 36.6% in the assay with SNB-75 CNS; 54.8% with SNB-19 CNS; 47.7% in the assay on U251 CNS; 49.4% in the assay on PC-3 prostate. For the same molecule, the growth was 82% in the assay with SK-MEL-5 melanoma; 56.2% in the assay on UACC-62 melanoma; 29.4% in the assay with LOX IMVI melanoma; 98.3% in the assay with SK-MEL-28 melanoma; 77% with SK-MEL-2 melanoma; 69.7% with EKVX NSCLC. The growth is 63.8% in the assay on SN12C renal; 50.4% with UO-31 renal; 66% with TK-10 renal; 37.8% in the assay on ACHN renal; 76.5% in the assay on CAKI-1 renal; 60% in the assay on A498 renal. For the same molecule, the growth with CCRF-CEM leukemia is 73%.

For `COc1cccc(Nc2ccnc3[nH]c4ccc([N+](=O)[O-])cc4c23)c1`, the growth with HCT-15 colon is 31.4%; with HT29 colon, 24.3%; in the assay with SNB-75 CNS it was 21%; in the assay with SNB-19 CNS it was 37.4%; in the assay on U251 CNS it was 42%; in the assay on PC-3 prostate, 48.2%. In addition, the growth in the assay on SK-MEL-5 melanoma was 38.7%; with UACC-62 melanoma, 24.2%; in the assay with LOX IMVI melanoma it was 52.2%; in the assay on SK-MEL-28 melanoma, 65.7%; in the assay on SK-MEL-2 melanoma, 40.2%; in the assay with EKVX NSCLC, 31.6%. Further, the growth was 65.2% in the assay on SN12C renal; 44.4% in the assay with UO-31 renal; 66.6% in the assay on TK-10 renal; 45.2% in the assay with ACHN renal; 28.8% with CAKI-1 renal; 43.5% in the assay on A498 renal. Further, the growth with CCRF-CEM leukemia is 42%.

In the case of `Cc1nc2sc(C(=O)Nc3cccc(Cl)c3)c(N)c2cc1C(O)c1ccccc1` (configuration not stated), the growth in the assay with HCT-15 colon is 14.2%; in the assay with HT29 colon it was 14.9%; in the assay with SNB-75 CNS, 46.9%; in the assay on SNB-19 CNS, 33.4%; in the assay with U251 CNS it was 10.2%; with PC-3 prostate, 28.1%. Further, the growth in the assay with SK-MEL-5 melanoma was 11%; in the assay on UACC-62 melanoma it was 31.5%; with LOX IMVI melanoma it was 45.3%; in the assay on SK-MEL-28 melanoma, 56%; in the assay on SK-MEL-2 melanoma, 49.9%; in the assay with EKVX NSCLC it was 44.6%. Besides, the growth in the assay with SN12C renal was 24.4%; in the assay on UO-31 renal, 45.7%; in the assay with TK-10 renal it was 62.4%; in the assay on ACHN renal, 30.5%; in the assay on CAKI-1 renal, 46.4%; in the assay on A498 renal, 8.38% (active). Besides, in the assay with CCRF-CEM leukemia, the growth was 17.1%.
